± gives the standard deviation.
Legend:
[1] = test system: MILI (PIWIL2) piRISC loaded with piRNA #1 (26 nt); test: pre-steady-state target cleavage rate (min^-1); guide: piRNA #1 5'p-UGAGGUAGUAGGUUGUAUAGUAUCCA; higher = faster piRNA-guided slicing of the target; details: auxiliary factor: 500 nM mouse GTSF1
Method in brief: (§1)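 Cleave-'n-Seq: a transcribed, DNA-blocked target RNA library (0.1 nM) was mixed with 1 nM active affinity-purified piRISC carrying one synthetic guide, with or without 500 nM GTSF1 partner protein, in HEPES–potassium acetate buffer at 33 °C for 0–8 or 0–960 min. Uncleaved targets were sequenced and normalised to depth and to weakly complementary targets. Three trials were pooled, and k3 was capped at 0.0001 min^-1. The pre-steady-state cleavage rate came from a burst-and-steady-state fit.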

[2] = test system: EfPiwi piRISC loaded with piRNA #1 (26 nt); test: pre-steady-state target cleavage rate (min^-1); auxiliary factor: 500 nM Ephydatia muelleri Gtsf1; guide: piRNA #1 5'p-UGAGGUAGUAGGUUGUAUAGUAUCCA; MIWI and MILI are mouse PIWI proteins and EfPiwi is from a freshwater sponge; tags in brackets are library labels; higher = faster piRNA-guided slicing of the target
Method in brief: as §1

| Sequence | pre-steady-state target cleavage rate [1] | pre-steady-state target cleavage rate [2] |
| --- | --- | --- |
| GGAGACGAAUACUAUACAACCUACUACCUCA | 0.178 ± 0.015 | 0.0529 ± 0.018 |
| GGAGAGGAUACUAUACAACGUACUACCUGA | 0.0116 ± 0.0027 | 0.00359 ± 0.0014 |
| GGAGAGGAUACUAUACAUCCAACUACCUCA | 0.0065 ± 0.0019 | 0.00419 ± 0.0022 |
| GGAGAGGAUACUAUAGAUCCUACUACCUCA | 0.242 ± 0.024 | 0.00654 ± 0.0034 |
| GGAGACGAUACUGAUACAACCUACUACCUCA | 0.203 ± 0.018 | 0.00712 ± 0.0036 |
| GGAGACCUAUCUAUACAACAUACUACCUCA | 0.0382 ± 0.0074 | 0.00529 ± 0.0038 |
| GGAGUGGAUGCUAUACAACCUACUACCUCA | 0.152 ± 0.022 | 0.0921 ± 0.046 |
| GGAGUGGAUACUAUACAUCCUUCUACCUCA | 0.0293 ± 0.0033 | 0.00476 ± 0.0022 |
| GGAGUGGAAACUAUACAACGUACUACCUCA | 0.0251 ± 0.0048 | 0.00364 ± 0.0017 |
| GGAGACCAUACUAUACAACCUACAACGUCA | 0.0302 ± 0.012 | 0.00373 ± 0.0033 |
| GGAGAGGAUACUAUACAACCUAGUACCUCA | 0.00636 ± 0.0033 | 0.00393 ± 0.0016 |
| GGAGACCUAACUACACAACCUACUACCUCA | 0.166 ± 0.039 | 0.00487 ± 0.0033 |
| GGAGACCUUACUAUACAAGCUACUACCUGA | 0.158 ± 0.021 | 0.00346 ± 0.003 |
| GGAGACCUAUCUAUACAACCUACUACCUUCA | 0.139 ± 0.017 | 0.0604 ± 0.023 |
| GGAGUGGAUACAUACAACCUACUACCUCA | 0.131 ± 0.011 | 0.131 ± 0.048 |
| GGAGACGAUACUAUACAACGUACUACCUCA | 0.0266 ± 0.0047 | 0.00525 ± 0.0016 |
| GGAGACCAUACUAUACAAACCUACUACCUCA | 0.0045 ± 0.003 | 0.00703 ± 0.0028 |
| GGAGACCUAACUAUACAAGCUACUACCUCA | 0.206 ± 0.02 | 0.00482 ± 0.0028 |
| GGAGACGAUACUAUACAACCUUCAACCUCA | 0.00736 ± 0.0019 | 0.00247 ± 0.0013 |
| GGAGACCUAUCUACACAACCUACUACCUCA | 0.072 ± 0.0099 | 0.00358 ± 0.0034 |

| Sequence | pre-steady-state target cleavage rate [1] | pre-steady-state target cleavage rate [2] |
| --- | --- | --- |
| GGAGACCUAACUAUACAACGUACUUCCUCA | 0.0215 ± 0.0078 | 0.00713 ± 0.0049 |
| GGAGACGAUACUAUACAACGCUACUACCUCA | 0.00688 ± 0.0028 | 0.00969 ± 0.0037 |
| GGAGAGGAUACUAUACAACCUACUUGCUCA | 0.00476 ± 0.0029 | 0.00478 ± 0.0023 |
| GGAGUGGAUACUAUACAACCUUCUACCACA | 0.00348 ± 0.0024 | 0.00272 ± 0.0016 |
| GGAGAGGAUACAAUACAAGCUACUACCUCA | 0.178 ± 0.017 | 0.0036 ± 0.0019 |
| GGAGACCAUACUAUACAACCUACUAGCCUCA | 0.176 ± 0.024 | 0.00697 ± 0.0031 |
| GGAGAGGAUACUAUACAUCCUACUACCUGA | 0.00529 ± 0.0032 | 0.00462 ± 0.002 |
| GGAGACGAUACUAUCCAACCUACUACCUCA | 0.175 ± 0.016 | 0.00717 ± 0.0028 |
| GGAGUGGAUACUAAACAACCUACUACCUCA | 0.168 ± 0.0092 | 0.00791 ± 0.0037 |
| GGAGUGGAUACUAUAGAACGUACUACCUCA | 0.0156 ± 0.0021 | 0.00156 ± 0.0015 |
| GGAGACCUUACUAUACAGCCUACUACCUCA | 0.116 ± 0.012 | 0.068 ± 0.028 |
| GGAGACGAUACUAGUACAACCUACUACCUCA | 0.153 ± 0.013 | 0.0047 ± 0.0025 |
| GGAGACCUUACUACUACAACCUACUACCUCA | 0.107 ± 0.011 | 0.00852 ± 0.0036 |
| GGAGACCAUACUAUACACCCUACUACCUCA | 0.0841 ± 0.016 | 0.00656 ± 0.0021 |
| GGAGUGGAUACUAUACAACCGACUACCUCA | 0.00279 ± 0.0026 | 0.00469 ± 0.0016 |
| GGAGACCUAUGUAUACAACCUAGUACCUCA | 0.00921 ± 0.0021 | 0.00291 ± 0.0029 |
| GGAGACGUUACUAUACAAGCUACUACCUCA | 0.216 ± 0.017 | 0.00435 ± 0.002 |
| GGAGACGAUACUAAACUACCUACUACCUCA | 0.24 ± 0.018 | 0.00228 ± 0.0021 |
| GGAGACGAAACUAUACAACCUACAACCUCA | 0.133 ± 0.031 | 0.00368 ± 0.0027 |
| GGAGACCUAUGAAUACAACCUACUACCUUA | 0.00551 ± 0.0022 | 0.00423 ± 0.0038 |

| Sequence | pre-steady-state target cleavage rate [1] | pre-steady-state target cleavage rate [2] |
| --- | --- | --- |
| GGAGACCUUACUAUACAACCUGCUACCUCA | 0.0466 ± 0.0081 | 0.0174 ± 0.0079 |
| GGAGUCGAUACUAUUCAACCUACUACCUCA | 0.192 ± 0.012 | 0.00506 ± 0.0029 |
| GGAGAGGAUACUAUACAACCUACUACCUGA | 0.0731 ± 0.011 | 0.00647 ± 0.0028 |
| GGAGACCUUACUAUACAACCUUCUACCUCA | 0.00711 ± 0.0021 | 0.00767 ± 0.0037 |
| GGAGAGGAUACAAUACAACCAACUACCUCA | 0.00985 ± 0.0026 | 0.00366 ± 0.0019 |
| GGAGAGGAUACUAAACAACCUACUAGCUCA | 0.0547 ± 0.012 | 0.00242 ± 0.0017 |
| GGAGUGGAUUCUAUACAACCUACUACCUCA | 0.175 ± 0.0091 | 0.00893 ± 0.0047 |
| GGAGACGAUACUAUACUACCUACUUCCUCA | 0.101 ± 0.016 | 0.00224 ± 0.0016 |
| GGAGACGUUACUAUACUACCUACUACCUCA | 0.169 ± 0.011 | 0.00494 ± 0.0024 |
| GGAGAGGAUACUAUACUACGUACUACCUCA | 0.0192 ± 0.0028 | 0.00407 ± 0.0022 |
| GGAGUGGAUACUAUACAACCUACUACCCA | 0.0544 ± 0.013 | 0.00631 ± 0.0022 |
| GGAGACGAUACUAUACAACCUACCUACCUCA | 0.131 ± 0.011 | 0.00485 ± 0.002 |
| GGAGAGGAUACUUAUCAACCUACUACCUCA | 0.135 ± 0.0097 | 0.00553 ± 0.0043 |
| GGAGAGGAUACUAUAGAACCUACUACCACA | 0.0636 ± 0.0099 | 0.00261 ± 0.0014 |
| GGAGACCUAUCUAUACAACCUACUAUCUCA | 0.0794 ± 0.013 | 0.00591 ± 0.004 |
| GGAGACGAUACUAUACAACCUUCUACCUCA | 0.0098 ± 0.0026 | 0.00729 ± 0.0029 |
| GGAGUGCAUACUAUACAACCAACUACCUCA | 0.00672 ± 0.0023 | 0.00484 ± 0.0026 |
| GGAGACCUAUCUAUACAACCUAUUACCUCA | 0.0974 ± 0.01 | 0.00466 ± 0.0039 |
| GGAGACCUAACUAUACAACCUACUACGACA | 0.118 ± 0.037 | 0.00325 ± 0.0029 |
| GGAGACGAUACAAUACAACCUACUACCUCA | 0.158 ± 0.012 | 0.0117 ± 0.0044 |
